Screening data (PubChem BioAssay)
The list is not random: actives were taken first. Their share in the collection is about 4.7%.
ATG4B inh = blocks human ATG4B protease cleavage of LC3 substrate | Q9Y4P1 | ATG4B cleavage of LC3-PLA2, NBD-HPC fluorescence, 1 h | inhibition, % at 8.33 µM | actives 0.51% (n = 340,000) | AID 504462; in the data active = inhibition above about 40%
Target sequence (Q9Y4P1 whole entry, looked up): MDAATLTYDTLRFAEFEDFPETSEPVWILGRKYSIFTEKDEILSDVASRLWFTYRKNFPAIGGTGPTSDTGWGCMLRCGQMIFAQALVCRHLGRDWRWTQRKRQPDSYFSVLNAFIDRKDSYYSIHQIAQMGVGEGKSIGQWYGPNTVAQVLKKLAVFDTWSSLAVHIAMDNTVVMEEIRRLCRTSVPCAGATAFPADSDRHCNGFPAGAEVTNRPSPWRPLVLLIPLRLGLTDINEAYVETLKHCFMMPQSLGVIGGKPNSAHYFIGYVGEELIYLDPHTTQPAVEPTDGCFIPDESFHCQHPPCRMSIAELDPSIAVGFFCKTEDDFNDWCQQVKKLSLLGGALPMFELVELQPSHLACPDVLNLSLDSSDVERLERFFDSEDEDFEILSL
SKKanGAS inh = inhibitors of SKKanGAS S. pyogenes growth in kanamycin (SK-promoter or general growth effect). actives 1.3% (n = 300,000). BacTiter-Glo, 6 h. inhibition, % at 7.5 µM;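 active = mean replicate score, as percent of positive control median, at least 50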;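 also: strain carries kanamycin resistance gene driven by streptokinase promoter and grows in 40 µg/ml kanamycin; loss of luminescence reflects streptokinase promoter inhibition or plain growth inhibition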
TIM10 inh = TIM10 yeast growth inhibition | AID 463195 | actives 1.4% (n = 330,000) | inhibition, % at 10 µM | S. cerevisiae TIM10 strain growth, BacTiter-Glo luminescence, 24 h;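 active = inhibition of 40% or more at the single tested concentration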;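 also: wild-type TIM10 isogenic control strain grown at permissive 25 °C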
PfHsp90 set2 = growth inhibition of yeast expressing Plasmodium Hsp90 | actives 0.32% (n = 310,000) | inhibition, % at 9.4 µM | AID 504621 | S. cerevisiae expressing PfHsp90, BacTiter-Glo ATP, 48 h; yeast lacking PDR1 and PDR3 efflux regulators;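 active = every replicate shows inhibition above about 80%, whatever the replicate mean, limit read from the data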
tim10-1 inh = growth inhibitors of tim10-1 mutant yeast. S. cerevisiae tim10-1 ts strain growth, BacTiter-Glo, 24 h. inhibition, % at 20 µM. actives 2.2% (n = 330,000);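 active = inhibition of at least 40%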;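 also: mutant grown at 25 °C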
tim23-1 inh = growth inhibitors of tim23-1 mutant yeast. inhibition, % at 20 µM. actives 1.3% (n = 330,000). S. cerevisiae tim23-1 growth, BacTiter-Glo luminescence, 24 h;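 active = growth inhibition of the mutant yeast at or above 50%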;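 also: temperature-sensitive mutant grown at 25 °C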
tim10-1 confirm = tim10-1 yeast growth inhibition, confirmed; shares compounds with tim10-1 inh; AID 463213; inhibition, % at 20 µM; S. cerevisiae tim10-1 ts strain growth, BacTiter-Glo, 24 h; actives 56% (n = 7,400);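 active = inhibition of yeast growth at or above a set limit in either of two repeat tests at 20 µM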;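 also: tim10-1 mutant grown at permissive 25 °C to find synthetic lethal compounds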
Of the large screens only hits and unclear results are named; the others gave an inactive call (follow-up assays come after a bar, where shown).

CCOC(=O)c1ccc(NC(=S)NCCc2ccccc2F)cc1	tim10-1 inh 40 (no result: PfHsp90 set2) | tim10-1 confirm inactive
O=C(CCN1C(=O)S/C(=C\c2ccccc2)C1=O)N1CCOCC1	tim10-1 inh 52 | tim10-1 confirm inactive
O=C(c1ccc(Br)cc1)N1CCN(c2ncccn2)CC1	none
COc1ccc2c(c1)CCC/C2=N\Nc1nc(C(=O)NN)cs1	tim10-1 inh 41 (no result: PfHsp90 set2) | tim10-1 confirm 38
CCc1ccc(Nc2cnn(C34CC5CC(CC(CC(=O)O)(C5)C3)C4)c(=O)c2Cl)cc1	none
O=C(CNc1cccc2ccccc12)N/N=C/c1cccc(Oc2ccccc2)c1	tim10-1 inh 42 | tim10-1 confirm inactive
CCN1C(=O)/C(=C/c2c(C)nn(C)c2C)SC1=S	tim10-1 inh 55 (no result: PfHsp90 set2) | tim10-1 confirm 44
Cc1ccn2c(-c3csc(NCc4ccco4)n3)c(C)nc2c1	none
N#Cc1c(N)nc(SCC(=O)C23CC4CC(CC(C4)C2)C3)c(C#N)c1-c1ccc(Cl)cc1	tim10-1 inh 45 | tim10-1 confirm 43
Nc1nc(-c2ccccc2)cc(-c2ccccc2O)n1	tim10-1 inh 43.0 | tim10-1 confirm inactive
O=C(Oc1c(CN2CCOCC2)cc(Cl)c2cccnc12)c1ccccc1	tim10-1 inh 51 | tim10-1 confirm inactive
CC1(C)c2[nH]c3ccccc3c2C[C@@H]2C(=O)N(Cc3ccc(F)cc3)C(=O)N21	tim10-1 inh 45 (no result: PfHsp90 set2) | tim10-1 confirm inactive
CC(C(=O)Nc1ccc(O)cc1)c1cccc(C(=O)c2ccccc2)c1 (stereo not given)	none
NC(=O)CSc1nc2cc([N+](=O)[O-])ccc2n1-c1cccc(C(F)(F)F)c1	none
O=C(COC(=O)/C=C/c1cccc(Br)c1)NC1CCCCC1	none (no result: SKKanGAS inh)
O=C(/C=C/Nc1ccccc1Oc1ccccc1)c1ccco1	tim10-1 inh 43 | tim10-1 confirm inactive
O=C(/C=C/c1ccc(Br)cc1)c1ccco1	none
COc1cc(C(=O)NCC(=O)N2CCN(S(=O)(=O)c3ccccc3)CC2)cc(OC)c1OC	none
Cc1cc(C)c(NC(=O)Cn2ncc3ccccc32)c(C)c1	none
COc1ccc(N2CCN(C(=O)c3cc4c(s3)CCCCC4)CC2)cc1	none (no result: SKKanGAS inh)
Cc1cc(C(=O)Cn2nc(C(=O)O)c3ccccc3c2=O)c(C)n1-c1ccccc1	tim10-1 inh 42 | tim10-1 confirm inactive
CC(OC(=O)c1ccc(NC(=O)CC#N)cc1)C(=O)NCCC1=CCCCC1 (stereo not given)	none (no result: SKKanGAS inh)
Clc1cccc(Oc2ncccn2)c1	none
CC(OC(=O)c1ccc(S(=O)(=O)NCc2ccco2)cc1)C(=O)Nc1ccccc1 (stereo not given)	none (no result: SKKanGAS inh)
Cc1cccn2cc(CSc3nnc(Nc4ccc(C(C)C)cc4)s3)nc12	tim10-1 inh 45 | tim10-1 confirm inactive
CCSc1cc(C)nc2c(-c3ccccc3)c(C)nn12	tim10-1 inh 40 | tim10-1 confirm inactive
COc1cc(SC)ccc1C(=O)NNC(=O)c1cc(C)oc1C	tim10-1 inh 53 | tim10-1 confirm inactive
CC1CCN(c2ccc(S(=O)(=O)N3CCC(C)CC3)cc2N)CC1	tim10-1 inh 41 | tim10-1 confirm inactive
CC(C)(C)c1ccc(/C=C(\C#N)C(=O)NCCN2CCOCC2)cc1	tim10-1 inh 40.1 (no result: PfHsp90 set2) | tim10-1 confirm 32.5
Cc1ccc(Cl)cc1N1CCN(C(=O)c2ccc(CS(=O)Cc3ccc(Cl)cc3)o2)CC1 (stereo not given)	tim10-1 inh 45.1 | tim10-1 confirm inactive
Cc1cccc(C(=O)OCC(=O)N(C)c2ccccc2)c1C	none
CSC1=NCCN1S(=O)(=O)c1ccc(NC(C)=O)cc1	none
C=CCN(Cc1cc(OC)ccc1OC)C(=O)c1cc2ccc(OC)cc2[nH]1	none
CCOCCOC(=O)c1ccc(NC(=O)C2COc3ccccc3O2)cc1 (stereo not given)	tim10-1 inh 41.9 | tim10-1 confirm inactive
S=C(NCc1cccs1)Nc1ccccc1Cl	none
Cc1ccc(S(=O)(=O)Nc2ccc(Nc3ccccc3)cc2)cc1	tim10-1 inh 43 | tim10-1 confirm inactive
CCOc1ccc(OCC)c(NC(=O)CN2CCN(c3cccc(C)c3)CC2)c1	tim10-1 inh 46 | tim10-1 confirm inactive
O=[N+]([O-])c1ccc(NC(=S)N2CCc3ccccc3C2)cc1	tim10-1 inh 41.2 | tim10-1 confirm inactive
COc1cccc(NC(=O)c2ccc(C(=O)c3ccccc3)o2)c1	none
CC(C)(C)C1C=C(Sc2ccccc2)C(=O)O1 (stereo not given)	tim10-1 inh 43.5 | tim10-1 confirm 34.9
CN1C(=S)SC(C)(C)C1(C)NO (stereo not given)	tim10-1 inh 71 | tim10-1 confirm inactive
CCOc1ccc(NC(=O)CN(C)C(=O)c2ccc(N3CCCCCC3)c([N+](=O)[O-])c2)cc1OCC	none
CCN(c1nc(C)cc(OC)n1)S(=O)(=O)c1ccccc1	tim10-1 inh 40.4 | tim10-1 confirm inactive
NC(N)=NCc1cccc(I)c1	none (no result: SKKanGAS inh)
Cc1ccc(C)c(CSc2nnc([C@@H](N)C(C)C)o2)c1	tim10-1 inh 45 (no result: PfHsp90 set2) | tim10-1 confirm 49
CCCCc1c(O)nc(SC2CC(=O)N(c3ccc(C(=O)OCC)cc3)C2=O)[nH]c1=O (stereo not given)	none
CN(C)C(=O)c1ccc(NC(=O)CC2SC(N3CCCC3)=NC2=O)cc1 (stereo not given)	none (no result: PfHsp90 set2)
C(=N\n1cnnc1)/c1cn(Cc2ccccc2)c2ccccc12	tim10-1 inh 49.1 | tim10-1 confirm inactive
O=C(COC(=O)[C@@H]1CCCN1S(=O)(=O)c1ccc(Cl)cc1)NC1CC1	none
O=C(NCCS(=O)c1ccc(Cl)cc1)c1cccc(Cl)c1 (stereo not given)	none
Cn1ncc(Cl)c1C(=O)Nc1cccc(Cl)c1	tim10-1 inh 47.3 (no result: PfHsp90 set2) | tim10-1 confirm inactive
CCOC(=O)C1CCN(c2cc3c(cc2NC(=O)c2ccccc2Cl)n(C)c(=O)n3C)CC1	tim10-1 inh 48.7 | tim10-1 confirm inactive
NNS(=O)(=O)c1ccc2c(c1)Cc1cc(S(=O)(=O)NN)ccc1-2	none
O=C(O)CN1C(=O)/C(=C\c2cccc(OCc3ccc(Cl)cc3Cl)c2)SC1=S	none
O=C(NCCS(=O)(=O)N1CCN(c2ccc(F)cc2)CC1)C12CC3CC(CC(C3)C1)C2	tim10-1 inh 42 (no result: PfHsp90 set2) | tim10-1 confirm inactive
CCOC(=O)Nc1ccc2c(CNC(C)c3ccccc3OC)cc(=O)oc2c1 (stereo not given)	tim10-1 inh 47 | tim10-1 confirm inactive
O=C(CSc1ncnc2sc3c(c12)CCC3)N1CCOCC1	none
